Screening data: PubChem BioAssay, National Center for Advancing Translational Sciences (NCATS)
Tau fil binding – qHTS Assay for Tau Filament Binding | recombinant tau filaments, thioflavin S fluorescence, 15 h; filaments grown with octadecylsulfate alongside compound | Potency, µM (top dose mostly 57.1 µM), without a hit: top-dose activity change, negative = inhibition | 2% of 71,000 active;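 note: % is set by controls: 0 for no effect and ±100 for the full control effect; actives lower thioflavin S fluorescence by blocking filaments or displacing dye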
Target sequence (P10636 whole entry, looked up): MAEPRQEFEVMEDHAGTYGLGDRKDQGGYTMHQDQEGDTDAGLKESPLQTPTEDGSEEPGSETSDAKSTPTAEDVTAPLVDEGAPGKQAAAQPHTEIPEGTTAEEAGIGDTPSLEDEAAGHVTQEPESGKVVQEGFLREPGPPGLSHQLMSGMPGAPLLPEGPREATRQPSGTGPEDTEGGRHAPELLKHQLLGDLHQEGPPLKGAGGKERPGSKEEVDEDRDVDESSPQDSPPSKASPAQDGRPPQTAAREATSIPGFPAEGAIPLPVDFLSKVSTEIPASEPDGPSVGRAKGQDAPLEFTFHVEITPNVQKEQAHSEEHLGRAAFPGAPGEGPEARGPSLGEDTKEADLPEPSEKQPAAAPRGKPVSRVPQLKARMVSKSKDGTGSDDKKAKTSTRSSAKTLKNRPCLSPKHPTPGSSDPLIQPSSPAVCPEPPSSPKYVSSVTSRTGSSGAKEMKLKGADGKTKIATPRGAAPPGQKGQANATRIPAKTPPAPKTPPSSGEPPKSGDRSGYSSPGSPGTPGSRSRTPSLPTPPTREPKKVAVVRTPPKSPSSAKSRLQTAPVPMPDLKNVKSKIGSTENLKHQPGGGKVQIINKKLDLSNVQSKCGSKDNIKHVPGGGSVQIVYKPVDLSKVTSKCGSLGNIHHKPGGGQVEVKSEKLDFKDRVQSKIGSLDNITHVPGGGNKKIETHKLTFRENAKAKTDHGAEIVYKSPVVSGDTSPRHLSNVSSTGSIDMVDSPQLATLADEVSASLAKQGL
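Thioflavine S fluorescence (ex 450, em 510 nm) reports filaments formed from 1 uM human tau plus 30 uM ODS over 15 h at 37 C (10 mM HEPES pH 7.4, 100 mM NaCl, 5 mM DTT); compounds displacing dye or blocking filaments lower signal.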
PK Bst – Pyruvate Kinase; purified pyruvate kinase, luminescence ATP production; ribose 5-phosphate activator present at AC10; AID 361, 2006; 1.2% of 51,000 active; Potency, µM; in the data active = potency below about 11 µM; inconclusive = mostly about 12 µM to 25 µM;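 the screen sought inhibitors and activators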;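 note: scaled between full activation by ribose 5 phosphate and full inhibition by luteolin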
TSHR ag – qHTS Assay for Agonists of the Thyroid Stimulating Hormone Receptor; Thyrotropin receptor (Homo sapiens), P16473; HEK293-CNG-TSHR cells (CNG channel as cAMP sensor), membrane potential dye, cAMP; Potency, µM (doses to about 57.1 µM), for inactives: at the highest dose activation, hits mostly activators; 0.48% of 73,000 active; AID 926, 2007; active = well fitted activation curve with a large enough effect in the main read-out, with a control signal flat, not every such curve was filed as active; inconclusive = small, poorly fitted or top-dose-only effect, or a change in a side signal; inactive = no such curve, though single readings can be large or run the other way; % of control where 0% means no effect;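 note: the control signal comes from parental cells without the receptor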
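cAMP rise detected as CNG-channel membrane depolarization by fluorescent dye (emission 590 nm), 30 min after compound, following 60 min dye loading containing 100 uM RO 20-1724 at room temperature. Cells: TSHR/CNG HEK 293, with parental CNG HEK 293 as control.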
HEK293 cAMP cs – qHTS Assay for Agonists of the Thyroid Stimulating Hormone Receptor: Activators of Intracellular cAMP Concentrations in Parental HEK 293; parental HEK293 CNG cAMP sensor, membrane potential fluorescence; Potency, µM (series often up to 57.1 µM), inactives show at the top dose activation, hits mostly activators; 2.5% of 73,000 active; AID 938, 2007; note: % of control where 0% means no effect; nearly all actives have a fitted effect of over 55% in size
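Parental HEK 293 cells stably expressing a modified CNG channel (no TSHR) report cAMP rise as membrane depolarization. Membrane potential dye with 100 uM RO 20-1724 was loaded for 60 min at room temperature, then compound added for 30 min; fluorescence read at 590 nm.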
FLuc inh – qHTS Assay for Inhibitors of Firefly Luciferase | Luciferin 4-monooxygenase (Photinus pyralis), P08659 | purified firefly luciferase, luminescence, 8 min | Potency, µM (highest dose often 57.1 µM), for the others: at the highest dose activity change, negative = inhibition, most hits filed as inhibitors | 2.2% of 72,000 active | AID 411, 2009; note: % is set by controls: 0 for no effect and ±100 for the full control effect; nearly all actives have a fitted effect of over 40% in size
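Inhibition of light generation by firefly luciferase from ATP and luciferin was profiled with concentration-response curves per sample, ATP held at 10 uM within the enzyme's linear range. Plates were read by luminescence after an 8-minute ambient incubation.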
15-hLO inh – qHTS Assay for Inhibitors of 15-hLO (15-human lipoxygenase). Polyunsaturated fatty acid lipoxygenase ALOX15 (Homo sapiens), P16050. purified 15hLO-1, xylenol orange hydroperoxide absorbance. Potency, µM (titrated, usually from 57.1 µM), for inactives: top-dose activity change, negative = inhibition, actives largely listed as inhibitors. 1.4% of 74,000 active. AID 887, 2007; note: % is set by controls: 0 for no effect and ±100 for the full control effect; nearly all actives have a fitted effect of over 55% in size
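Purified human 15hLO-1 (40 nM final) in 25 mM Hepes pH 7.5, 0.01% Triton X-100 was preincubated with compound 15 min at room temperature, then reacted 6 min with 50 uM arachidonic acid; hydroperoxide detected by Fe-XO, 573/405 nm absorbance ratio.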
Numbers without * were called inactive; ? = inconclusive; / = no result shown; [ ] = another dose, or the depositor's remark. Rows were chosen to be rich in hits. Some 7.8% of all compounds tested hit in one or more screens of this group. Unless noted, calls come from the whole dose curve; as a rule, active = well fitted curve in the direction sought with a large enough effect; inconclusive = small, poorly fitted or top-dose-only effect, or another doubt; inactive = no such curve, though single readings can be large; an effect the other way counts as inactive or inconclusive. Potency is the fitted concentration of half-maximal effect.

SMILES	Tau fil binding	PK Bst	TSHR ag	HEK293 cAMP cs	FLuc inh	15-hLO inh
CN1CCN(C(=O)COc2ccc(-c3nc4ccccc4s3)cc2)CC1	39%	1*	?	?	0.79µM*	-4%
O=C(Oc1ccccc1)N1CCC2(CC1)CN(Cc1ccncc1)C2	-10%	/	6%	20%	-3%[11.4 µM]	-1%
C#CCN1C(C)=C(C(=O)CCO)[C@@H](c2cccc(-n3oo3)c2)C(C(=O)OC)=C1C	40µM*	/	?	?	3%	-13%[25.6 µM]
CC(=O)OCC1=C(C(=O)O)N2C(=O)[C@@H](N)[C@@H]2SC1	-11%[25.6 µM]	/	?	?	3%[25.5 µM]	5%[25.6 µM]
CC12CCC(=O)C=C1CCC1C2CCC2(C)C(O)CCC12 (stereo unspecified)	16%	/	13%	5%	1%	4%
c1ccc(Nc2ccc3ccccc3c2)cc1	-17%	/	-13%	21%	/	-8%
COc1ccc(C2=NCC(=O)N(CC(=O)NCc3ccco3)c3sc4c(c32)CCCC4)cc1	20%	>57	16µM*	19%	-1%	?
O=C1OC(=O)c2c(Cl)c(Cl)c(Cl)c(Cl)c21	21%	/	?	40µM*	/	5%
O=C1C(Cl)=C(Cl)C(=O)C(Cl)=C1Cl	3%	/	?	?	/	0.16µM*
CC(=O)OCC1=C(C(=O)[O-])N2C(=O)[C@@H](NC(=O)CCC[C@@H](N)C(=O)[O-])[C@@H]2SC1.[Zn+2]	-11%	/	-23%	3%	4%	25µM*
O=C(O)[C@H]1[C@H](C(=O)O)[C@H]2CC[C@@H]1O2	-6%	/	-77%	5%	2%	7%
N#CC(C#N)=NNc1ccc(OC(F)(F)F)cc1	/	/	?	0.63µM*	/	?
N#CC(C#N)=NNc1cccc(Cl)c1	/	/	?	0.63µM*	/	?
CN1CCc2cc3c(cc2[C@@H]1[C@H]1OC(=O)c2c1ccc1c2OCO1)OCO3	?	/	?	?	-2%[11.4 µM]	/
O=C(O)[C@@H](O)[C@@H](O)[C@@H]1[O][Sb][O][C@@H]1CO	3%[11.4 µM]	/	/	-5%[11.4 µM]	4%[11.4 µM]	-5%[11.4 µM]
CC(C)NS(=O)(=O)c1ccc(OCC(=O)N2CCN(C)CC2)cc1	-8%	/	-6%	4%	2%	4%
CC(C)Nc1ccc(Nc2ccccc2)cc1	16µM*	/	?	9%	/	?
COc1cc(C=C(C#N)C#N)cc(O)c1O	41%	/	-7%	-11%	0%	?
C=C1CC[C@H](O)C/C1=C/C=C1\CCC[C@]2(C)[C@@H]([C@H](C)CCCC(C)C)CC[C@@H]12	?	/	9%	9%	/	16µM*
COc1cc2c(cc1OC)-c1c(OC)c(OC)c(CO)c3c1[C@H](C2)N(C)CC3	?	/	7%	9%	1%[11.4 µM]	/
Cc1nn(-c2ccccc2)c2c1C(c1ccc3c(c1)OCO3)SCC(=O)N2 (stereo unspecified)	-18%	?	10µM*	13%	1%	-7%
N#CC(C(=O)C12CC3CC(CC(C3)C1)C2)c1nc2ccccc2[nH]1 (stereo unspecified)	43%	>57	?	3.2µM*	?	-12%
NNC(=O)c1ccc(O)cc1	7%	/	-13%	6%	13µM*	-6%
CN[C@H]1[C@H]2[C@H]3CCN2C[C@@H]1O3	?	/	5%	0%	1%[11.4 µM]	/
Cc1cccc(C2=NCC(=O)N(CC(=O)NCc3ccco3)c3sc4c(c32)CCCC4)c1	48%	>57	?	?	0%	25µM*
SMILES	Tau fil binding	PK Bst	TSHR ag	HEK293 cAMP cs	FLuc inh	15-hLO inh
[O-]/[N+](=C/c1cccnc1)c1ccc(Br)cc1	-12%[11.4 µM]	/	0%[11.4 µM]	9%[11.4 µM]	10µM*	-16%[11.4 µM]
C=C(C)[C@H]1Cc2c(ccc3c2O[C@H]2COc4cc(OC)c(OC)cc4[C@@H]2C3=O)O1	-3%	/	?	?	5%	-15%
O=C(CCCN1CCC2(CC1)C(=O)N(CCc1ccc(N=C=S)cc1)CN2c1ccccc1)c1ccc(F)cc1	374%	/	?	?	2%	/
O=C(CN1C(=O)CN=C(c2ccccc2Cl)c2cc(Cl)ccc21)NCc1ccco1	27%	>57	16%	17%	0%	-8%
C[C@@H]1Cc2cc3c(cc2C(c2ccc(N)cc2)=NN1)OCO3	40µM*	/	-4%	11%	-4%	?
CC(C)(C)c1cc(C=C(C#N)C#N)cc(C(C)(C)C)c1O	-4%	/	?	0.79µM*	0%	?
O=c1ccc2cc(O[C@@H]3O[C@@H](CO)[C@@H](O)[C@@H](O)[C@H]3O)c(O)cc2o1	?	/	-1%	-1%	0%[11.4 µM]	/
O=C(Oc1ccccc1)N1CCC2(CC1)CN(C(c1ccccc1)c1ccccc1)C2	2%	/	?	32µM*	0%[11.4 µM]	-20%
CC1/C=C/C=C/CC/C=C/C=C/C=C/C=C/C(OC2OC(C)C(O)C(N)C2O)CC2O[C@](O)(CC(O)C(O)CCC(O)CC(O)CC(O)CC(=O)OC(C)C(C)C1O)CC(O)C2C(=O)O (stereo partly specified)	/	/	/	/	/	-9%
CCC(=O)O[C@H]1CC[C@H]2[C@@H]3CCC4=CC(=O)CC[C@]4(C)[C@H]3CC[C@]12C	47%[25.6 µM]	/	?	16µM*	-2%[25.5 µM]	14%[25.6 µM]
C[C@H]1[C@@H](O)[C@@H](C)/C=C\C=CCC\C=C/C=C\C=C/C=C[C@@H](O[C@H]2O[C@@H](C)[C@@H](O)[C@@H](N)[C@@H]2O)C[C@@H]2O[C@@](O)(C[C@@H](O)[C@H]2C(=O)O)C[C@@H](O)[C@@H](O)CC[C@@H](O)C[C@@H](O)C[C@@H](O)CC(=O)O[C@H]1C	14%[25.6 µM]	/	-16%[25.6 µM]	17%[25.6 µM]	8%[25.5 µM]	7.9µM*
NCCc1ccc(O)cc1	-1%	>57	0%	1%	3%	12%
C=CCCN1C[C@@H]2C[C@H](C1)c1cccc(=O)n1C2	-14%	/	-5%	3%	1%[11.4 µM]	/
